UHRF1 binding: blocks human UHRF1 binding to methylated DNA. Q96T88. UHRF1 binding to methylated oligo, TR-FRET. inhibition, % at 4.4 µM. actives 0.75% (n = 370,000). AID 687016; in the data active means inhibition above about 21%;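 further: UHRF1 SRA domain binding a hemimethylated CpG hairpin DNA probe; 0% = median of test compound wells and 100% = reference inhibitor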
Target sequence (Q96T88 whole entry, looked up, the tested form may be a part): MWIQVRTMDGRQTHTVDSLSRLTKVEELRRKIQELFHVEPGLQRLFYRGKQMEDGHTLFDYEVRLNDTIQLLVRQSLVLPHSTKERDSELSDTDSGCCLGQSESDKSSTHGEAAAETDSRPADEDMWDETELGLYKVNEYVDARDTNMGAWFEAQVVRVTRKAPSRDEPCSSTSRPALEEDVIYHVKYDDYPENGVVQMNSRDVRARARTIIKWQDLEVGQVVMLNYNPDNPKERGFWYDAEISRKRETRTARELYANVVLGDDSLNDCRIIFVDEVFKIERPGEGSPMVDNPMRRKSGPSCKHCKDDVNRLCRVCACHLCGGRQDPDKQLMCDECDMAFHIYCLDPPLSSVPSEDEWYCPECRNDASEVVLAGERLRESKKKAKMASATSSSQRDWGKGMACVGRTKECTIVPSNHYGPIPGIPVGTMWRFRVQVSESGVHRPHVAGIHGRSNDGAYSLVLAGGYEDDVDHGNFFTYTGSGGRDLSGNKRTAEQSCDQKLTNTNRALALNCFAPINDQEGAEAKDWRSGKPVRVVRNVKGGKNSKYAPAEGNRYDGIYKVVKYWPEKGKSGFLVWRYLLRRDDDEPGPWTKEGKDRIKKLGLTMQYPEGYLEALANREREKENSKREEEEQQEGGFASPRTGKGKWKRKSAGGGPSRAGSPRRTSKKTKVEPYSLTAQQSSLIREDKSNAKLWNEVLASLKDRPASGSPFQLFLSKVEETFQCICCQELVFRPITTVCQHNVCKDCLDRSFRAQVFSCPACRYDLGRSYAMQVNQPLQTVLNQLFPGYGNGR
LEDGF integ inh: blocks HIV-1 LEDGF/p75-dependent DNA integration | TR-FRET IN-LEDGF/p75 DNA integration, Eu/Cy5 | inhibition, % at 3.7 µM | actives 0.64% (n = 370,000) | AID 743269;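 active means inhibition above the screen-wide mean plus 3 SD, cut at about 13% in these data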;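 further: signal is the Cy5 over europium emission ratio at 671 and 618 nm; 0% = plate median of compound wells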
MBD2 inh: MBD2-methylated oligo binding inhibition; Q9UBB5; TR-FRET, MBD2 binding to methylated oligonucleotide; inhibition, % at 4.4 µM; actives 0.31% (n = 370,000); AID 686964; in the data active means inhibition above about 13%
PLCb3 inh: inhibitors of human phospholipase C beta3; Q01970; Purified PLC-beta3, fluorogenic substrate, fluorescence; inhibition, % at 12.2 µM; actives 0.18% (n = 370,000); in the data active means inhibition above about 11%;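 further: 0% = median of compound wells on plate and 100% = full blocker control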
PLCg1 inh: PLC-gamma1 (human) inhibition, primary screen. AID 720700. P19174. actives 0.84% (n = 370,000). purified PLC-gamma1, fluorogenic substrate, fluorescence. inhibition, % at 12.2 µM; in the data active means inhibition above about 9.5%
IN multimer up: counter-screen for LEDGF/p75 integration inhibitors: HIV-1 integrase multimerization activators; shares compounds with LEDGF integ inh; actives 17% (n = 2,000); activation, % at 7.7 µM; TR-FRET HIV-1 integrase multimerization, biochemical; in the data active means activation above about 8.9%
TRFRET interf: counter-screen for LEDGF/p75 integration inhibitors: TR-FRET optical interference. shares compounds with LEDGF integ inh. TR-FRET optical interference counterscreen, HIV-1 IN multimerization. inhibition, % at 7.7 µM. 2,000 tested, under 10 active. AID 1053135;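 active means inhibition above the mean over all tested compounds plus 3 SD, which no compound reached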;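 further: 0% = integrase with antibodies and DMSO and 100% = antibodies without integrase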
LEDGF integ conf: LEDGF/p75-dependent HIV-1 integration inhibition, confirmation; shares compounds with LEDGF integ inh; inhibition, % at 3.7 µM; TR-FRET LEDGF/p75-dependent HIV-1 integration, biochemical; actives 36% (n = 2,000); AID 1053136; in the data active means inhibition above about 14%
* = called active by the depositor; i = inactive; nt = no result given. This is a sample that favours compounds with a hit; in the whole collection about 2.4% have one here.

SMILES	UHRF1 binding	LEDGF integ inh	MBD2 inh	PLCb3 inh	PLCg1 inh	IN multimer up	TRFRET interf	LEDGF integ conf
Cc1cc(NC(=O)c2ccccc2)n(-c2nc3ccccc3[nH]2)n1	-1	0	-1	1	0	nt	nt	nt
Cc1ccn(CC(=O)N2CCCC(C(=O)c3cccc4ccccc34)C2)n1 (stereo not drawn)	-1	-5	1	-8	-3	nt	nt	nt
COC(=O)C1=C(N)N(c2ccccc2C(F)(F)F)C2=C(C(=O)CCC2)C1c1ccc2c(c1)OCO2 (stereo not drawn)	-3	33*	1	1	-1	0	-1	-8
Cc1oc(-c2ccc(Cl)cc2)nc1CS(=O)CC(=O)NCCCN1CCOCC1 (stereo not drawn)	2	18*	1	-7	-2	0	2	-7
CCN(CCN1CCCC1)C(=O)c1cc(COc2ccccc2SC)on1	1	0	-3	-8	-2	nt	nt	nt
CC(=O)c1sc(NCc2ccccc2)nc1C	-1	29*	-7	3	0	-1	5	3
N#Cc1cc(Cl)c(N2CCOCC2)cc1C#N	14	-1	9	-1	-1	nt	nt	nt
CC(C)C(=O)Nc1nc(-c2ccc(S(=O)(=O)N3CCOCC3)cc2)cs1	1	1	-1	-30	-15	nt	nt	nt
Cc1nc(NC(=O)COC(=O)/C=C/c2ccco2)c(Cl)cc1Cl	19	33*	-2	-25	-21	2	-7	0
COc1ccc(NC(=O)CSc2nnc(-c3cccs3)o2)cc1Cl	-1	-4	0	2	2	nt	nt	nt
COc1ccc2c(c1)CO[C@H]([C@H](O)CO)[C@H]2/C=C/c1ccccc1	2	-2	4	-2	0	nt	nt	nt
Nc1nc(-c2ccco2)c(-c2ccco2)s1	8	30*	2	-33	-22	8.9*	-45	19*
COCCn1c(N)c(S(=O)(=O)c2cccs2)c2nc3ccccc3nc21	12	14*	-5	i	i	0	-2	-4
Cc1cc(NS(=O)(=O)c2ccc(NC(=O)CSc3nnc(-c4ccncc4)n3Cc3ccco3)cc2)nc(C)n1	7	36*	6	-12	-4	1	-5	-9
COc1ccccc1/C=C/C=c1\sc2nc(=O)c(Cc3ccccc3)nn2c1=O	0	5	4	-22	-10	nt	nt	nt
O=C(CCl)Nc1nc(-c2ccco2)c(-c2ccco2)s1	2	25*	-1	-53	-46	23*	-115	68*
Cc1nnc(N/N=C/c2cc([N+](=O)[O-])c(N3CCC(C)CC3)cc2N2CCC(C)CC2)n1N	3	52*	-6	-1	4	2	-5	-2
COc1ccc(OC)c(NC(=O)COC(=O)/C=C/c2ccco2)c1	15	22*	5	-12	0	1	-6	-4
O=C(C[n+]1cc(-c2ccc(Cl)cc2)n2c1CCC2)N1c2ccccc2Sc2ccccc21	-1	2	-4	3	5	nt	nt	nt
CC(=O)N1CCn2c3c(c(=O)c4cc(C)ccc42)CCC31 (stereo not drawn)	-1	20*	-7	-120	-98	0	-1	23*
Cc1cc(NC(=O)CCc2ccccc2)c([N+](=O)[O-])cc1C	0	-3	4	2	0	nt	nt	nt
O=C(Nc1c(-c2ccc3c(c2)OCO3)[nH][nH]c1=O)c1cccc(C(F)(F)F)c1	14	20*	2	-19	-9	2	-11	-3
O=C(COc1ccc(Cl)cc1)Nc1ncc([N+](=O)[O-])s1	2	5	-3	6	8	nt	nt	nt
Oc1ccccc1CNc1cccc2cccnc12	-8	31*	-19	-24	-12	5	-16	0
COC(=O)c1sccc1N/C=C(\C#N)S(=O)(=O)C(C)(C)C	2	79*	-1	0	6	0	0	0
SMILES	UHRF1 binding	LEDGF integ inh	MBD2 inh	PLCb3 inh	PLCg1 inh	IN multimer up	TRFRET interf	LEDGF integ conf
CCN1CCc2nc(N)sc2C1	-1	-3	-1	-11	-1	nt	nt	nt
Clc1ccc(Nc2ccc(NCc3ccccc3)nn2)cc1	-3	-4	-10	-4	-5	nt	nt	nt
COC(=O)c1ccc2nc(-c3cccc(Br)c3)c(Cc3ccccc3OC)n2c1	11	1	6	-6	-7	nt	nt	nt
O=C(O)c1nn(-c2cccc(Cl)c2)c(=O)cc1O	1	17*	0	2	-2	0	-2	-2
O=S(=O)(c1ccc(Br)cc1Cl)N1CCN(CCO)CC1	3	-1	2	0	1	nt	nt	nt
COC(=O)C1=C(C)N(Cc2ccc(OC)cc2)C(=O)C1	3	4	2	-99	2	nt	nt	nt
C=CCN1C(=O)[C@@H](CC(=O)NCc2cccs2)[C@]2(C(=O)OCC)CCCCC/C=C/12	1	-1	-2	0	-1	nt	nt	nt
COc1ccccc1CNC(=O)NNC(=O)CCn1nc(C)c([N+](=O)[O-])c1C	-1	3	-1	3	1	nt	nt	nt
COC(=O)c1cccc(-c2ccc(C(c3c(C)[nH][nH]c3=O)c3c(C)[nH][nH]c3=O)o2)c1	15	14*	-2	-1	4	0	2	11
O=C1C=C(Nc2cccnc2)c2ccccc2C1=O	1	29*	-26	-1	4	4	-14	55*
O=C1C=CC(=O)c2c(O)c(N3CCN(CCO)CC3)c(Cl)c(O)c21	18	26*	0	-46	-34	91*	-322	78*
COC(=O)C1=C(C)N(Cc2ccco2)C(=O)C1	11	29*	6	-7	-5	2	-7	31*
COc1ccc(OC)c(S(=O)(=O)Oc2ccc(N)c3ccccc23)c1	-4	14*	-10	-17	-2	4	-15	-1
CC1CCC2(CCC(=O)N2CCCOC(=O)NC(C)(C)C)CC1 (stereo not drawn)	2	4	6	-3	2	nt	nt	nt
O=[N+]([O-])c1cc2ccccc2c(O)c1O	-5	18*	-16	-16	4	4	-20	30*
Cc1cc(C)n2ncc(C(=O)Nc3ccc4c(c3)CCC4)c2n1	-2	1	2	0	-2	nt	nt	nt
CCCC(=O)OC12CCCN(C1)/C(=C/c1cccc(N(C)C)c1)C2 (stereo not drawn)	0	-1	0	-18	-11	nt	nt	nt

Bioassay records: PubChem, The Scripps Research Institute Molecular Screening Center
